Shown are actives, neighbours in structure and some others; about 5.2% of the full set was active somewhere.
TrxR1 substrate: qHTS Assay for Substrates of Mammalian Selenoprotein Thioredoxin Reductase 1 (TrxR1): qHTS | Thioredoxin reductase 1, cytoplasmic (Rattus norvegicus), O89049 | purified TrxR1 substrate turnover, NADPH consumption readout | Potency, µM (series often up to 114 µM), for the others: top-dose activity change, negative = substrate turnover | 0.01% of 390,000 active | AID 588456, 2011; note: nearly all actives have a fitted effect of over 50% in size
Target sequence (O89049 whole entry, looked up): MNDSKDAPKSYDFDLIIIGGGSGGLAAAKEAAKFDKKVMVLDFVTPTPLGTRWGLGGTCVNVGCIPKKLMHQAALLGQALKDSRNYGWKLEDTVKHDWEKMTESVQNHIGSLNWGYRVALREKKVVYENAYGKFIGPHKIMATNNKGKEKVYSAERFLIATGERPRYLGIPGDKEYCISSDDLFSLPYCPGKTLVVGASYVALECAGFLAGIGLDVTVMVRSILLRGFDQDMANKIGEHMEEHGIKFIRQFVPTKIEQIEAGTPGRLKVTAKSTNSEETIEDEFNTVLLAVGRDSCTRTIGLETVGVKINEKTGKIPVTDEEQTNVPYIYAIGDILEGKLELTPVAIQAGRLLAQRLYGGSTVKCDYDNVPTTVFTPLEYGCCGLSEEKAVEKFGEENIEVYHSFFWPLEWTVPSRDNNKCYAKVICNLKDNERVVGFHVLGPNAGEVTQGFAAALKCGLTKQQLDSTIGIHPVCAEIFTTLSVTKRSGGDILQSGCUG
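Rat TrxR1, dispensed at 90 nM, was prereduced with 400 uM NADPH (final) for 5 min at ~22 deg C, then incubated with compound 15 min before 400 uM selenite. A first-read NADPH fluorescence drop versus no-compound background flagged substrates.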
VDR inh: Inhibitors of the vitamin D receptor (VDR): qHTS; VDR-SRC2-3 peptide fluorescence polarization, 2 h; Potency, µM, inactives show max response, negative = inhibition, hits mostly inhibitors; 0.93% of 400,000 active
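Compounds are added to VDR with labelled SRC2-3 coactivator peptide and held 2 h at room temperature. Inhibition of the VDR–peptide interaction is then read as a change in fluorescence polarization.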
mIDH1 inhibitor: qHTS for Inhibitors of mutant isocitrate dehydrogenase 1 (IDH1): qHTS; Isocitrate dehydrogenase [NADP] cytoplasmic (Homo sapiens), O75874; IDH1-R132H enzyme, NADPH consumption, diaphorase/resazurin fluorescence; Potency, µM (top dose mostly 76.6 µM), without a hit: at the highest dose activity change, negative = inhibition, actives largely listed as inhibitors; 0.093% of 390,000 active; AID 602179, 2012; note: nearly all actives have a fitted effect of over 65% in size
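IDH1-R132H (0.5 ug/mL) preincubated 30 min with compound, then NADPH (0.016 mM) and alpha-KG (2 mM) added; 80 min at RT, pH 7.5. Remaining NADPH coupled via diaphorase/resazurin to fluorescence (540/590 nm); concentration-response curves normalized to no-enzyme control.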
Sfp PPTase inh: qHTS Assay for Inhibitors of Bacillus subtilis Sfp phosphopantetheinyl transferase (PPTase). AID 1490, 2009. Biochemical Sfp PPTase activity, qHTS. 3.5% of 310,000 active. Potency, µM, inactives show largest response in the series, negative = inhibition, actives largely listed as inhibitors;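 note: the enzyme is Sfp with the accession as filed and its product quenches rhodamine fluorescence; 0% = enzyme reaction without inhibitor and -100% = no enzyme wells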
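Step 1, compound plus 15 nM Sfp-PPTase, 15 min, room temperature. Step 2, add rhodamine-CoA (5 uM) and BHQ-2-YbbR (12.5 uM). Step 3, read 525/598 nm fluorescence at 0 and 30 min.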
PLK1 PBD inh: qHTS for Inhibitors of PLK1-PDB (polo-like kinase 1 - polo-box domain): Primary Screen. Serine/threonine-protein kinase PLK1 (Homo sapiens), P53350. AID 720504, 2013. Potency, µM, for the others: max response, negative = inhibition, most hits filed as inhibitors. Plk1 PBD binding of FITC phosphopeptide, fluorescence polarization. 2.8% of 360,000 active; note: series mostly up to about 57 µM; nearly all actives have a fitted effect of over 65% in size
TrxR1 inh: qHTS Assay for Inhibitors of Mammalian Selenoprotein Thioredoxin Reductase 1 (TrxR1): qHTS | recombinant rTrxR1, NADPH fluorescence consumption, selenite substrate | Thioredoxin reductase 1, cytoplasmic (Rattus norvegicus), O89049 | Potency, µM (doses to about 114 µM), for the others: at the top dose activity change, negative = inhibition, most hits filed as inhibitors | 1% of 390,000 active; note: nearly all actives have a fitted effect of over 65% in size
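Rat TrxR1 (90 nM in the dispensed reagent) was pre-reduced with 400 uM NADPH for 5 min at room temperature, then incubated with compound for 15 min. After 400 uM selenite was added, NADPH fluorescence (Ex 340/Em 450 nm) was followed for 8 min.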
* hit, by the source's call; ? = inconclusive; · = no result given; [ ] = remark or other dose. Calls come from the whole dose curve; as a rule, active = well fitted curve in the direction sought with a large enough effect; inconclusive = small, poorly fitted or top-dose-only effect, or another doubt; inactive = no such curve, though single readings can be large; an effect the other way counts as inactive or inconclusive. Unless noted, % is set by controls: 0 for no effect and ±100 for the full control effect; potency is the fitted concentration of half-maximal effect.

SMILES	TrxR1 substrate	VDR inh	mIDH1 inhibitor	Sfp PPTase inh	PLK1 PBD inh	TrxR1 inh
CCOC(=O)C1=C(CSc2nc3c(cc2C#N)CN(C)CC3)OC(N)=C(C#N)C1c1ccc(F)cc1 (stereo not drawn)	10%[57.1 µM]	8%	-5%	56µM*	-19%	?
Cc1ccc2sc(NNC(=O)c3cc(=O)c4ccccc4o3)nc2c1C	-9%	7.9µM*	12%	8.9µM*	-16%	4%
O=C(O)CCCCCNc1ccc2nsnc2c1[N+](=O)[O-]	-21%	10%	2%	89µM*	0%	-35%
CCOC(=O)CCCCC(=O)c1[nH]c(=O)[nH]c1CSc1nc(C)cc(=O)[nH]1	11%	-4%	2%	7%	-16%	3.2µM*
COc1ccc(CN=Cc2c(O)[nH]c3ccccc23)cc1	-8%	-7%	-5%	7%	21µM*	18%[57.1 µM]
O=C(O)C(c1ccccc1)N1C(=O)/C(=C/c2cccs2)SC1=S (stereo not drawn)	-3%	-16%	-2%	-13%	?	15%
COC(=O)Cc1c(C)c2ccc(OCC(=O)N3CCC(C)CC3)c(C)c2oc1=O	203%	-22%	1%	1%	-20%	-23%
COc1cc(S(=O)(=O)N2CCCCCC2)ccc1-n1cnnn1	1%	-4%	0%	45µM*	-6%	23%
CC(C)Cc1ccc(-c2cc3nc(NCC4CC4)ccn3n2)cc1	·	·	·	·	6%	·
COc1cc(NC(=O)CSc2ccc(-c3ccco3)nn2)cc(OC)c1	2%	-12%	3%	28µM*	-18%	35µM*
CC1=NN(c2ccccc2)C(=O)/C1=C\c1cn(CCC#N)nc1-c1ccc(Cl)cc1	1%[57.1 µM]	?	9%	-6%	0%	-8%[57.1 µM]
Cc1ccc(N(CC(=O)Nc2ccc(Cl)cc2)S(=O)(=O)c2cccc3nonc23)cc1	-5%	-2%	5%	·	·	1%
O=C(OCc1ccccc1)N1CCN(/[N+]([O-])=N/Oc2ccc([N+](=O)[O-])cc2[N+](=O)[O-])CC1	5%[0.457 µM]	·	·	·	·	?
O=C1C(CCC(O)c2ccc(F)cc2)C(c2ccc(O)cc2)N1c1ccc(F)cc1 (stereo not drawn)	·	?	·	15%	·	·
CSc1ncccc1C(=O)OCC(=O)c1ccc(Br)s1	-5%	-27%	-7%	-1%	19µM*	24%
O=S(=O)(c1ccc(Cl)cc1)N1CCN(c2nc(-c3ccccc3)nc3ccccc23)CC1	3%	-14%	·	·	·	12%
COc1cc(/C=C(\C#N)C(N)=O)cc(CSc2nc3ccccc3s2)c1O	·	-16%	·	-8%	·	·
O=C(Nc1nc2ccsc2c(=O)s1)c1ccco1	-4%[57.1 µM]	23%	10%	?	-20%	7%[57.1 µM]
CCOc1ccc2c(c1)C(C)=CC(C)(C)N2C(=O)Nc1ccccc1F	29%	-7%	2%	35µM*	-12%	-5%
CC(C)(CO)NCc1ccc(Br)cc1	9%	28µM*	2%	-9%	19µM*	31%[57.1 µM]
CCOc1cc(N2CCOCC2)c(OCC)cc1NC(=O)CN1CCN(Cc2ccc3c(c2)OCO3)CC1	2%	-2%	0%	10%	1%	8%
CNCc1ccccc1Sc1ccc(O)c(O)c1	-10%	?	17%	?	?	32µM*
Cc1ccccc1N1C(S)=C(C#N)C(=O)NC1c1cccs1 (stereo not drawn)	2%[57.1 µM]	22µM*	-2%	6%	?	-21%[57.1 µM]

Source: PubChem BioAssay
